Some test systems named below: ROCK2; ROS1; SBK1; SGK2; SGK3; SIK2.
Settings in all cases: Compound Concentration (nM):1000
The test system of experiment [1] is RPS6KA4(Kin.Dom.1-N-terminal).
In experiment [2] the test system is RPS6KA4(Kin.Dom.2-C-terminal).
For experiment [3], the system named is RPS6KA5(Kin.Dom.1-N-terminal).
The subject of experiment [4] is RPS6KA5(Kin.Dom.2-C-terminal).
The subject of experiment [5] is T1, RSK1(Kin.Dom.1-N-terminal).
T1 construct: gene RPS6KA1

Experiment [6] relates to T2, RSK1(Kin.Dom.2-C-terminal).
T2 construct: gene RPS6KA1

Experiment [7] concerns T3, RSK2(Kin.Dom.1-N-terminal).
T3 construct: gene RPS6KA3

The subject of experiment [8] is T4, RSK2(Kin.Dom.2-C-terminal).
T4 construct: gene RPS6KA3

For experiment [9], the system named is T5, RSK3(Kin.Dom.1-N-terminal).
T5 construct: gene RPS6KA2

Experiment [10] has as its system T6, RSK3(Kin.Dom.2-C-terminal).
T6 construct: gene RPS6KA2

Experiment [11] deals with T7, RSK4(Kin.Dom.1-N-terminal).
T7 construct: gene RPS6KA6

The test system of experiment [12] is T8, RSK4(Kin.Dom.2-C-terminal).
T8 construct: gene RPS6KA6

In another experiment the test system is T9, S6K1.
T9 construct: gene RPS6KB1

The test system of another experiment is T10, SGK.
T10 construct: gene SGK1
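Note: KINOMEscan scanMAX binding as percent activity remaining versus control; lower means stronger binding.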

Turning to `COc1cc2ncn(-c3cc(O[C@H](C)c4ccccc4Cl)c(C(N)=O)s3)c2cc1OC` [GSK237701A], the “Percent Control” value in the experiment on ROCK2 was 83%; with ROS1, 92%; in experiment [1], 92%; in experiment [2] it was 68%; in [3], 100%; in experiment [4], 72%. Also, the “Percent Control” value was 96% in experiment [5]; 87% in [6]; 50% in experiment [7]; 77% in experiment [8]; 100% in [9]; 90% in [10]. Further, the “Percent Control” value in [11] was 45%; in experiment [12] it was 94%; in the experiment on S6K1 it was 68%; in the experiment with SBK1, 83%; in the experiment on SGK2, 87%; in the experiment on SGK3, 75%. The “Percent Control” value with SGK is given as 90%; in the experiment with SIK2, 65%.
In the case of `C/C(Nc1ccc(S(N)(=O)=O)cc1)=C1/C(=O)Nc2ccccc21` [GW335962X], the “Percent Control” value is 69% with ROCK2; 76% in the experiment with ROS1; 96% in [1]; 85% in experiment [2]; 100% in experiment [3]; 100% in experiment [4]. Moreover, the “Percent Control” value was 100% in [5]; 92% in experiment [6]; 52% in experiment [7]; 89% in experiment [8]; 83% in experiment [9]; 82% in experiment [10]. The “Percent Control” value in experiment [11] came out at 47%; in [12] it was 86%; in the experiment with S6K1 it was 60%; with SBK1 it was 100%; with SGK2, 71%; in the experiment on SGK3, 26%. The figures for the “Percent Control” value in the experiment on SGK and in the experiment on SIK2 were 21% and 90%, respectively.
`COc1cc(C=NNc2ncnc3c2cnn3-c2ccccc2)ccc1O` [GW513184X]: the “Percent Control” value in the experiment with ROCK2 is 88%; with ROS1, 99%; in experiment [1] it was 100%; in experiment [2], 82%; in [3], 100%; in experiment [4], 85%. Further, the “Percent Control” value in experiment [5] was 100%; in experiment [6] it was 100%; in experiment [7], 88%; in [8] it was 71%; in experiment [9] it was 100%; in [10], 100%. For the same compound, the “Percent Control” value in experiment [11] is 90%; in [12] it was 100%; in the experiment with S6K1, 100%; in the experiment with SBK1, 100%; in the experiment with SGK2, 66%; in the experiment with SGK3 it was 85%. The results for the “Percent Control” value in the experiment on SGK and in the experiment on SIK2 were 50% and 61%, respectively.
Consider `CN1CCN(C(=O)c2ccc(NC(=O)Nc3ccc(N(C)c4ccnc(Nc5ccc(CS(C)(=O)=O)cc5)n4)cc3)cc2)CC1.Cl` [GW830263A], for which the “Percent Control” value with ROCK2 is 1.5%; in the experiment on ROS1, 57%; in experiment [1] it was 82%; in [2], 74%; in [3], 100%; in experiment [4], 87%. For the same compound, the “Percent Control” value in experiment [5] was 100%; in [6], 93%; in [7], 57%; in experiment [8], 86%; in experiment [9], 84%; in experiment [10] it was 89%. Moreover, the “Percent Control” value is recorded as 74% in experiment [11]; 84% in experiment [12]; 37% with S6K1; 65% with SBK1; 73% in the experiment on SGK2; 79% with SGK3. Moreover, the figures for the “Percent Control” value in the experiment on SGK and in the experiment on SIK2 were 57% and 56%, respectively.
`Cl.O=S1CCN(Cc2ccc(-c3ccc4ncnc(Nc5ccc(OCc6ccccc6)c(F)c5)c4c3)o2)CC1` [GW576924A]: the “Percent Control” value in the experiment with ROCK2 is 94%; with ROS1 it was 100%; in experiment [1], 100%; in [2], 100%; in experiment [3] it was 100%; in experiment [4], 100%. Moreover, the “Percent Control” value in [5], in experiment [6], in [7], in experiment [8], in experiment [9] and in experiment [10] was 100% in each case. Also, the “Percent Control” value in [11] came to 97%; in [12], 100%; in the experiment on S6K1, 97%; in the experiment on SBK1, 100%; in the experiment with SGK2, 100%; in the experiment on SGK3, 78%. For the same compound, the entries for the “Percent Control” value with SGK and in the experiment on SIK2 were 100% and 81%, respectively.
Turning to `CCc1ccc(Oc2nccc(-c3c(-c4ccc(F)cc4)ncn3C3CCNCC3)n2)cc1` [SB-242719], the “Percent Control” value is 90% in the experiment with ROCK2; 61% in the experiment on ROS1; 100% in experiment [1]; 73% in [2]; 98% in experiment [3]; 87% in [4]. Besides, the “Percent Control” value in experiment [5] was 99%; in [6], 77%; in experiment [7], 97%; in experiment [8], 94%; in experiment [9] it was 92%; in experiment [10], 94%. Moreover, the “Percent Control” value in experiment [11] was 93%; in experiment [12], 79%; in the experiment with S6K1, 93%; in the experiment with SBK1, 100%; in the experiment on SGK2 it was 100%; in the experiment on SGK3, 77%. For the same compound, the “Percent Control” value amounted to 100% in the experiment on SGK and 66% with SIK2.
Consider `CC1=C(C(=O)Nc2ccc3[nH]ncc3c2)C(c2ccc3ccccc3c2)CC(=O)N1` (centres unmarked) [GSK270822A], for which the “Percent Control” value is 0% in the experiment with ROCK2; 81% in the experiment on ROS1; 100% in experiment [1]; 91% in experiment [2]; 100% in experiment [3]; 64% in experiment [4]. Moreover, the “Percent Control” value in experiment [5] was 91%; in [6], 99%; in experiment [7], 72%; in experiment [8] it was 75%; in experiment [9] it was 84%; in experiment [10], 100%. Besides, the “Percent Control” value worked out at 67% in experiment [11]; 95% in experiment [12]; 67% with S6K1; 48% with SBK1; 69% in the experiment with SGK2; 42% in the experiment with SGK3. Moreover, the “Percent Control” value worked out at 69% in the experiment on SGK and 86% in the experiment on SIK2.
`Cc1cc(O)cc(C)c1/C=C/c1cncc(C(N)=O)c1` [GW435821X]: the “Percent Control” value with ROCK2 was 100%; in the experiment with ROS1, 86%; in [1] it was 100%; in experiment [2], 98%; in [3], 100%; in [4], 100%. The “Percent Control” value in experiment [5] is 100%; in experiment [6] it was 100%; in experiment [7], 100%; in experiment [8], 96%; in experiment [9], 100%; in experiment [10], 100%. Further, the “Percent Control” value in experiment [11] worked out at 96%; in experiment [12], 100%; in the experiment on S6K1, 100%; in the experiment on SBK1, 100%; in the experiment with SGK2, 100%; in the experiment on SGK3 it was 84%. The “Percent Control” value in the experiment with SGK was 100%; in the experiment on SIK2, 53%.
For the compound `COC(=O)Nc1nc2ccc(Oc3ccc(NC(=O)Nc4cc(C(F)(F)F)ccc4F)cc3)cc2s1.Cl` [GW693917A], the “Percent Control” value is 86% with ROCK2; 95% in the experiment on ROS1; 100% in [1]; 80% in [2]; 100% in [3]; 100% in experiment [4]. For the same compound, the “Percent Control” value in [5] was 99%; in [6], 94%; in experiment [7], 98%; in [8] it was 86%; in [9], 65%; in experiment [10] it was 91%. Further, the “Percent Control” value is 76% in [11]; 79% in experiment [12]; 54% in the experiment with S6K1; 100% with SBK1; 80% with SGK2; 78% with SGK3. The “Percent Control” value in the experiment on SGK was determined as 87%; in the experiment with SIK2, 68%.
For `COc1cc(/C=N/Nc2ncnc3[nH]ncc23)ccc1O` [GW578748X], the “Percent Control” value is 33% in the experiment on ROCK2; 96% in the experiment on ROS1; 100% in experiment [1]; 5.5% in [2]; 100% in [3]; 91% in experiment [4]. Besides, the “Percent Control” value in experiment [5] was 100%; in experiment [6], 100%; in experiment [7] it was 72%; in experiment [8] it was 93%; in experiment [9], 100%; in [10], 100%. In addition, the “Percent Control” value is recorded as 45% in [11]; 100% in experiment [12]; 40% in the experiment with S6K1; 16% in the experiment with SBK1; 40% in the experiment with SGK2; 7.1% in the experiment with SGK3. Besides, the “Percent Control” value in the experiment on SGK amounted to 1.5%; in the experiment on SIK2, 83%.
